In PubChem BioAssay (Tox21):
Records with an inconclusive call do not appear. Activity calls are given as the source filed them. Unless noted, calls come from the whole dose curve; as a rule, active = well fitted curve in the direction sought with a large enough effect in the repeat runs; inconclusive = weak or mixed curves; inactive = no such curve, though single readings can be large; an effect the other way counts as inactive or inconclusive.

What was measured:
[1] = qHTS assay to identify small molecule antagonists of the retinoid acid receptor (RAR) signaling pathway - cell viability counter screen (AID 1159551); note: nearly all actives have a fitted effect of over 35% in size
How it was run: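 Measured by luminescent ATP detection, viability reflects C3RL4 cells treated 6 h at 37 C with test chemicals in the presence of 1 uM (final) retinol.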

[2] = qHTS assay to identify small molecule agonists of the retinoic acid receptor (RAR) signaling pathway (AID 1159553)
How it was run: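 6 hr compound exposure (DMSO vehicle) of overnight-plated C3RL4 RARE-luc cells at 37 C; luminescence quantified after 30 min RT with luciferase reagent.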

[3] = molecular target: Luciferin 4-monooxygenase (Photinus pyralis) (UniProt P08659); assay: qHTS assay to identify small molecule inhibitors of firefly luciferase (AID 1224835); note: series mostly up to about 120 µM; nearly all actives have a fitted effect of over 25% in size
Sequence of Luciferin 4-monooxygenase (Photinus pyralis) (P08659 whole entry, looked up): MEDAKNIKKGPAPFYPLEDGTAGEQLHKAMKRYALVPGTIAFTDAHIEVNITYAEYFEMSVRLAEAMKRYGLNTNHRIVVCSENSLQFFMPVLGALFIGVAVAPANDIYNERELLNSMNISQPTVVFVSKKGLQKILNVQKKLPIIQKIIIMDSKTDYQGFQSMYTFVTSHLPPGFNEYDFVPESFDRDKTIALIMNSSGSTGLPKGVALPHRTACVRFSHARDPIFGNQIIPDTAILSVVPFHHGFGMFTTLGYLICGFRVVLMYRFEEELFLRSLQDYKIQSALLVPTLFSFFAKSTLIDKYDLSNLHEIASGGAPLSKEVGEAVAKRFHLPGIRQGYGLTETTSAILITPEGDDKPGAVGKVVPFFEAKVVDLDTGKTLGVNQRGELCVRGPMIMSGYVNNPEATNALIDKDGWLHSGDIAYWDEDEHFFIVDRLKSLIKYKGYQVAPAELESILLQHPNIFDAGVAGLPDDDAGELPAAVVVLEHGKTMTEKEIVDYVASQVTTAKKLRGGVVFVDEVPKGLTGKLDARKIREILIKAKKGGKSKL
How it was run: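 Quantitative HTS format; KM concentrations of both substrates. Purified P. pyralis FLuc activity quantified from luminescence images.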

[4] = qHTS assay to identify small molecule agonists of the constitutive androstane receptor (CAR) signaling pathway - cell viability counter screen (AID 1224836); note: series mostly up to about 92 µM; nearly all actives have a fitted effect of over 45% in size
How it was run: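 Counter screen multiplexed with the CAR reporter readout: HepG2 cells co-transfected with hCAR and the CYP2B6-2.2kb construct receive a 15-concentration compound series and 0.75 uM PK11195 (final), then CellTiter-Fluor fluorescence is read after 23 h.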

[5] = qHTS assay to identify small molecule antagonists of the constitutive androstane receptor (CAR) signaling pathway - cell viability counter screen (AID 1224837); note: nearly all actives have a fitted effect of over 45% in size; note: potency is the fitted concentration of half-maximal effect; for activity change, negative = cytotoxicity: series mostly up to about 92 µM
How it was run: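 To flag cytotoxic false antagonists, HepG2 hCAR/CYP2B6-2.2kb cells were treated 23 hr with 15-concentration compound series and 50 nM CITCO at 37 C/5% CO2; CellTiter-Fluor fluorescence was the measured end point.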

[6] = molecular target: Nuclear receptor subfamily 1 group I member 3 (Homo sapiens) (UniProt Q14994); assay: qHTS assay to identify small molecule antagonists of the constitutive androstane receptor (CAR) signaling pathway (AID 1224838);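 note: HepG2 cells stably expressing hCAR with CYP2B6 luciferase reporter stimulated by CITCO; nearly all actives have a fitted effect of over 40% in size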; note: potency is the fitted concentration of half-maximal effect
Sequence of Nuclear receptor subfamily 1 group I member 3 (Homo sapiens) (Q14994 whole entry, looked up): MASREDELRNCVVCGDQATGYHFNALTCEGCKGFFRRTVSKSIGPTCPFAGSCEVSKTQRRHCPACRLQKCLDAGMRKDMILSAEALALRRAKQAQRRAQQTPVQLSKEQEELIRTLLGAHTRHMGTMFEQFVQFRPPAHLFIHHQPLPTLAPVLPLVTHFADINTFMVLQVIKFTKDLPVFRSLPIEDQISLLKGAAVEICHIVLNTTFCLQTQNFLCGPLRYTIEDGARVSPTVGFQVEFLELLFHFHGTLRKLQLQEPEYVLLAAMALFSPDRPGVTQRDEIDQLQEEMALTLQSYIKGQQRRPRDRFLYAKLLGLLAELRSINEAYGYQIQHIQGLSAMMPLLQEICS
How it was run: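 Human hepatoma HepG2 cells expressing hCAR and a CYP2B6 promoter (2.2 kb) luciferase construct; compound titration (15 points) with 50 nM CITCO final, 24 h at 37 C/5% CO2; luminescence via ONE-Glo after 30 min at room temperature.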

[7] = molecular target: Nuclear receptor subfamily 1 group I member 3 (Homo sapiens) (UniProt Q14994); assay: qHTS assay to identify small molecule agonists of the constitutive androstane receptor (CAR) signaling pathway (AID 1224839); note: series mostly up to about 92 µM; nearly all actives have a fitted effect of over 15% in size
How it was run: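 A 15-concentration quantitative screen uses HepG2 cells co-transfected stably with human CAR and CYP2B6-2.2kb reporter. Treatment lasts 24 h with 0.75 uM PK11195 final present; ONE-Glo luminescence is the signal.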

[8] = qHTS assay to identify small molecule antagonists of the estrogen related receptor signaling pathway with the pleiotropic PPARgamma coactivator (PGC) from Tox21 10K library - cell viability counter screen (AID 1224840; active = well fitted cell-killing curve with a large enough effect in the repeat runs, not every such curve was filed as active; note: nearly all actives have a fitted effect of over 40% in size)
How it was run: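 Seeded PGC/ERR cells (2,000/well, 6 h, 37 C/5% CO2) get compound by pin tool; 17.5 h incubation at 37 C; CellTiter-Fluor added, 30 min, fluorescence measured.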

[9] = molecular target: Thyrotropin receptor (Homo sapiens) (UniProt P16473); assay: qHTS assay to identify small molecule agonists of the thyroid stimulating hormone receptor (TSHR) signaling pathway (AID 1224843; calls by dose curve; note: nearly all actives have a fitted effect of over 45% in size)
Sequence of Thyrotropin receptor (Homo sapiens) (P16473 whole entry, looked up): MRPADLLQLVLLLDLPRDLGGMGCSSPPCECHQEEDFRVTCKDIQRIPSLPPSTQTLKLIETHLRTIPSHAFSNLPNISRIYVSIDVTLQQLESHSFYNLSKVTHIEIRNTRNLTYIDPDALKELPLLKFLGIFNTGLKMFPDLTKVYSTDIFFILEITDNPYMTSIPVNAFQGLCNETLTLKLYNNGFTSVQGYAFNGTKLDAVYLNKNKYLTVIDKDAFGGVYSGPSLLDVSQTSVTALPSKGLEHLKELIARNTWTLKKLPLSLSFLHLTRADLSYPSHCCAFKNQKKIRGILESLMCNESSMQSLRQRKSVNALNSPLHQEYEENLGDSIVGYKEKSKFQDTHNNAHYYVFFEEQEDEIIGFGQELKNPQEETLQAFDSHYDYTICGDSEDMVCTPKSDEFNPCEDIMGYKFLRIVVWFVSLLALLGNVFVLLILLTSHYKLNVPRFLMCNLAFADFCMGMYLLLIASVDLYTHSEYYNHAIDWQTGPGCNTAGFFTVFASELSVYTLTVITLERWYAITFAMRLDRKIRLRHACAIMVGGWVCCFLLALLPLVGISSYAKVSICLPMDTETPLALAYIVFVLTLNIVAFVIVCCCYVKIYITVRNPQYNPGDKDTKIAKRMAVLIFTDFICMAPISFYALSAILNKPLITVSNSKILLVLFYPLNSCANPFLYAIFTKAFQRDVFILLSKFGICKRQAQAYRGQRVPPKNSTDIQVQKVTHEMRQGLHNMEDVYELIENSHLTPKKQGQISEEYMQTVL
How it was run: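 Using 15 concentrations per compound in triplicate, cAMP production was monitored in TSHR-HEK293 cells after 30 min compound incubation at RT; HTRF reagents followed, with fluorescence intensity recorded after 1 h.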

[10] = qHTS assay to identify small molecule agonists of the hypoxia (HIF-1) signaling pathway - cell viability counter screen (AID 1224844; calls by dose curve; note: nearly all actives have a fitted effect of over 50% in size)
How it was run: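 HRE-bla ME-180; 0.5% dFBS; cpd 17 h, 37C, 5% CO2; CellTiter-Glo lum., 30 min RT, post-FRET read, same wells.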

[11] = qHTS assay to identify small molecule antagonists of the estrogen related receptor (ERR) signaling pathway from Tox21 library - cell viability counter screen (AID 1224834); note: nearly all actives have a fitted effect of over 30% in size; note: potency is the fitted concentration of half-maximal effect
How it was run: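 Seeded ERR cells were rested 6 h at 37 C/5% CO2 before compounds, positive and negative controls or DMSO were added. Incubation continued for 17.5 h, and viability was then quantified by CellTiter-Fluor fluorescence.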

[12] = qHTS assay to identify small molecule antagonists of the estrogen related receptor signaling pathway with the pleiotropic PPARgamma coactivator (PGC) from Tox21 10K library (AID 1224841; call rule not given here; note: series mostly up to about 92 µM; actives are mostly falling curves and most rising ones were filed inactive; nearly all actives have a fitted effect of over 50% in size)
How it was run: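 Test chemicals dissolved in DMSO were applied to pre-incubated (6 h) PGC/ERR cells at 2,000 cells/well for an 18 h, 37 C treatment; reporter luminescence was then read using One-Glo.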

[13] = qHTS assay to identify small molecule agonists of the estrogen related receptor signaling pathway with the pleiotropic PPARgamma coactivator (PGC) from Tox21 10K library (AID 1224842); note: nearly all actives have a fitted effect of over 15% in size
How it was run: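 PGC/ERR reporter cells (NTP line) were seeded 2,000 per well, rested 6 h at 37 C/5% CO2, then pin-dosed with compounds in DMSO for 18 h at 37 C; luciferase read by One-Glo luminescence after 30 min at room temperature.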

[14] = qHTS assay to identify small molecule antagonists of the estrogen related receptor (ERR) signaling pathway - cell viability counter screen (AID 1224818); note: series mostly up to about 46 µM
How it was run: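 Compounds dissolved in DMSO were applied to ERR cells seeded at 2,000 per well 6 h earlier. Cell viability followed 17.5 h later via 30-min CellTiter-Fluor fluorescence.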

[15] = qHTS assay to identify small molecule antagonists of the estrogen related receptor signaling pathway with the pleiotropic PPARgamma coactivator (PGC) cell viability counter screen (AID 1224822; note: series mostly up to about 46 µM)
How it was run: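 Counter screen for cell viability: PGC/ERR cells, 6 h pre-incubation after plating, 17.5 h compound exposure at 37 C, fluorescence from CellTiter-Fluor after 30 min.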
% is set by controls: 0 for no effect and ±100 for the full control effect.

Nc1ccccc1C(=O)OCC(O)CO (stereo not given)
inactive: Potency [1] | Potency [2] | Potency [3] | Potency [4] | Potency [5] | Potency [6] | Potency [7] | Potency [8] | Potency [9] | Potency [10]

CCC1(CC)C(=O)NC(=O)NC1=O
inactive: Potency [1] | Potency [2] | Potency [3] | Potency [4] | Potency [5] | Potency [6] | Potency [7] | Potency [8] | Potency [10]

CC(C)(C)N(NC(=O)c1ccc(Cl)cc1)C(=O)c1ccccc1
active: Potency [11] 12.1 µM | Potency [5] 8.58 µM
inactive: Potency [1] | Potency [2] | Potency [3] | Potency [6] | Potency [7] | Potency [8] | Potency [12] | Potency [13] | Potency [10]

O=C(NCNC(=O)NC1C(=O)NC(=O)N1CO)NC1C(=O)NC(=O)N1CO (stereo not given)
inactive: Potency [1] | Potency [2] | Potency [3] | Potency [8] | Potency [12] | Potency [13] | Potency [9] | Potency [10]

COc1ccc2c(c1OC)C(=O)O[C@H]2[C@@H]1c2cc3c(cc2CCN1C)OCO3
inactive: Potency [1] | outcome [14] | outcome [15] | Potency [3] | Potency [6] | Potency [7] | Potency [8] | Potency [9] | Potency [10]
active: Potency [11] 6.68 µM

CCCCCCCCCCCCN=C(N)N
inactive: activity change, negative = cytotoxicity [1] 2.05% [at 3.27 µM] | activation [2] -2.89% [at 3.75 µM] | viability change, negative = cytotoxic [11] 1.13% [at 3.27 µM] | activity change, negative = inhibition [3] 0.224% [at 4.07 µM] | viability change, negative = cytotoxic [4] 0.263% [at 3.27 µM] | activity change, negative = cytotoxicity [5] -5.88% [at 3.26 µM] | activity, negative = inhibition [6] 9.02% [at 3.26 µM] | viability change, negative = cytotoxic [8] 2.19% [at 3.27 µM] | activation [9] 5.05% [at 3.27 µM] | activity change, negative = cytotoxicity [10] -8.49% [at 2.72 µM]

CCOP(=O)(O)C(N)=O
inactive: Potency [1] | Potency [2] | Potency [11] | Potency [3] | Potency [4] | Potency [5] | Potency [6] | Potency [8] | Potency [9] | Potency [10]

CCC1CCC(=O)O1 (stereo not given)
inactive: Potency [1] | Potency [2] | Potency [3] | Potency [5] | Potency [8] | Potency [9] | Potency [10]

CCCCC(CC)CO[N+](=O)[O-] (stereo not given)
inactive: Potency [1] | Potency [2] | Potency [11] | Potency [3] | Potency [4] | Potency [5] | Potency [8] | Potency [9] | Potency [10]

CCCCC(CC)COC(=O)c1c(Br)c(Br)c(Br)c(Br)c1C(=O)OCC(CC)CCCC (stereo not given)
inactive: Potency [1] | Potency [2] | Potency [3] | Potency [5] | Potency [6] | Potency [7] | Potency [8] | Potency [10]

CCCCC1C(=O)NC(=O)N(C2CCCCC2)C1=O (stereo not given)
inactive: Potency [1] | Potency [2] | Potency [11] | Potency [3] | Potency [4] | Potency [5] | Potency [6] | Potency [7] | Potency [8] | Potency [10]

C=C(Cl)Cl
inactive: Potency [1] | Potency [2] | Potency [3] | Potency [4] | Potency [5] | Potency [6] | Potency [7] | Potency [8] | Potency [12] | Potency [13] | Potency [9] | Potency [10]

C=CCN1C[C@H](C)N([C@H](c2ccc(C(=O)N(CC)CC)cc2)c2cccc(OC)c2)C[C@H]1C
inactive: Potency [1] | Potency [2] | Potency [3] | Potency [6] | Potency [7] | Potency [8] | Potency [13] | Potency [9] | Potency [10]

C[N+]1(CCC(C(N)=O)(c2ccccc2)c2ccccc2)CCCCC1
inactive: Potency [1] | Potency [2] | Potency [11] | Potency [3] | Potency [4] | Potency [5] | Potency [8] | Potency [9] | Potency [10]

Clc1ccc2ccccc2c1
inactive: Potency [1] | Potency [2] | Potency [3] | Potency [4] | Potency [5] | Potency [6] | Potency [7] | Potency [8] | Potency [9] | Potency [10]

O=C(Cl)OCCOCCOC(=O)Cl
active: Potency [6] 30.6 µM
inactive: Potency [1] | Potency [2] | Potency [3] | Potency [4] | Potency [5] | Potency [7] | Potency [8] | Potency [12] | Potency [13] | Potency [9] | Potency [10]

CCOP(=S)(OCC)Oc1ccc(S(C)=O)cc1 (stereo not given)
inactive: Potency [1] | Potency [2] | Potency [3] | Potency [5] | Potency [6] | Potency [7] | Potency [8] | Potency [12] | Potency [13] | Potency [9] | Potency [10]

CCOC(C(=O)OCCN(C)C)(c1ccccc1)c1ccccc1
inactive: Potency [1] | Potency [2] | Potency [11] | Potency [3] | Potency [5] | Potency [6] | Potency [8] | Potency [12] | Potency [13] | Potency [10]
